# Results: the supplement of paper PMC6853941
# Unmarked numbers belong to inactive results.
# System: MCF10A
# Assay: perturbation Mahalanobis distance of morphological profile vs DMSO controls (Mahalanobis distance (SD units)); higher = stronger morphological change, active = 7 or more
# Conditions: 72 h
# Protocol: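 MCF10A cells were seeded onto drugs dispensed acoustically into 384-well plates, using one dose per drug chosen from its human peak plasma concentration, and incubated for 72 h at 37 °C. Cells were stained for DNA, tubulin and mitochondria and imaged; 78 CellProfiler features were extracted, plate-normalised and compared with DMSO wells.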
# [1] = screen batch: Batch1_Mahalanobis_Distance
# [2] = screen batch: Batch2_Mahalanobis_Distance
SMILES,perturbation Mahalanobis distance [1],perturbation Mahalanobis distance [2]
CC[C@]1(O)C[C@H]2CN(CCc3c([nH]c4ccccc34)[C@@](C(=O)OC)(c3cc4c(cc3OC)N(C)[C@H]3[C@@](O)(C(=O)OC)[C@H](OC(C)=O)[C@]5(CC)C=CCN6CC[C@]43[C@@H]65)C2)C1 [Vinblastine] (0.12 µM),11.4 (active),–
CN[C@H]1CC[C@@H](c2ccc(Cl)c(Cl)c2)c2ccccc21 [Sertraline] (3.3 µM),2.81,4.31
CCn1cc(C(=O)O)c(=O)c2cc(F)c(N3CCNCC3)nc21 [Enoxacin] (62.4 µM),7.28 (active),4.85
CN(C)c1nc(N(C)C)nc(N(C)C)n1 [Altretamine] (98.9 µM),2.75,3.12
O=C(Nc1ccc([N+](=O)[O-])cc1Cl)c1cc(Cl)ccc1O [Niclosamide] (5.3 µM),–,5.7
CC(=O)O[C@H]1C[C@@H]2CC[C@@H]3[C@H](CC[C@@]4(C)[C@H]3C[C@H]([N+]3(C)CCCCC3)[C@@H]4OC(C)=O)[C@@]2(C)C[C@@H]1N1CCCCC1 [Vecuronium Bromide] (3.3 µM),3.8,2.49
C[C@](N)(Cc1ccc(O)cc1)C(=O)O [Metyrosine] (71.7 µM),3.87,3.02
CCOC(=O)C(C)(C)Oc1ccc(Cl)cc1 [Clofibrate] (325.5 µM),6.08,2.81
N#C[C@@H]1C[C@@H]2C[C@@H]2N1C(=O)[C@@H](N)C12CC3CC(CC(O)(C3)C1)C2 [Saxagliptin] (0.38 µM),–,3.33
CC(C)NCC(O)COc1ccc(CC(N)=O)cc1 (stereo not drawn) [Atenolol] (18.8 µM),2.37,2.25
COc1cc(C)c(/C=C/C(C)=C/C=C/C(C)=C/C(=O)O)c(C)c1C [Acitretin] (7.7 µM),6.19,–
COC(=O)[C@H](c1ccccc1Cl)N1CCc2sccc2C1 [Clopidogrel] (0.12 µM),3.1,2.59
C[C@@H]1O[C@@]2(CS1)CN1CCC2CC1 [Cevimeline] (1.5 µM),3.07,3.45
Cc1ccc(NC(=O)c2ccc(CN3CCN(C)CC3)cc2)cc1Nc1nccc(-c2cccnc2)n1 [Imatinib] (14 µM),4.06,6.84
COc1ccccc1OCC(O)CN1CCN(CC(=O)Nc2c(C)cccc2C)CC1 (stereo not drawn) [Ranolazine] (37.4 µM),2.73,3.08
OC(c1cc(C(F)(F)F)nc2c(C(F)(F)F)cccc12)C1CCCCN1 (stereo not drawn) [Mefloquine] (23.8 µM),13.3 (active),17.1 (active)
CC(=O)NO [Acetohydroxamic Acid] (523.5 µM),4.11,4.24
CCN(CC)C(=O)/C(C#N)=C/c1cc(O)c(O)c([N+](=O)[O-])c1 [Entacapone] (6.6 µM),1.99,2.48
O=c1[nH]cc(F)c(=O)[nH]1 [5-Fluorouracil] (2.5 µM),7.34 (active),16.5 (active)

SMILES,perturbation Mahalanobis distance [1],perturbation Mahalanobis distance [2]
CC(N=C(NC#N)Nc1ccncc1)C(C)(C)C (stereo not drawn) [Pinacidil] (8.3 µM),4.94,4.16
CS(=O)(=O)OCCCCOS(C)(=O)=O [Busulfan] (1.4 µM),2.31,2.95
OC[C@H]1O[C@@H](n2cnc3c2NC=NC[C@H]3O)C[C@@H]1O [Pentostatin] (55.9 µM),4.44,3.34
CCCSc1ccc2nc(NC(=O)OC)[nH]c2c1 [Albendazole] (28.3 µM),13.8 (active),15.4 (active)
CN(Cc1cnc2nc(N)nc(N)c2n1)c1ccc(C(=O)N[C@@H](CCC(=O)O)C(=O)O)cc1 [Methotrexate] (0.44 µM),9.23 (active),17.5 (active)
CCC(c1ccccc1)c1c(O)oc2ccccc2c1=O (stereo not drawn) [Phenprocoumon] (64.2 µM),2.32,3.97
CN1C(=O)CC(c2ccccc2)C1=O (stereo not drawn) [Phensuximide] (52.9 µM),3.2,2.78
O=C1CC2(CCCC2)C(O)C(=O)N1CCCCN1CCN(c2ncccn2)CC1 (stereo not drawn) [6-Hydroxybuspirone] (0.05 µM),3.46,3.29
O=C1OCCN1/N=C/c1ccc([N+](=O)[O-])o1 [Furazolidone] (22.2 µM),3.46,3.27
Cc1cc(C)cc(OCC2CNC(=O)O2)c1 (stereo not drawn) [Metaxalone] (38.4 µM),3.33,4.58
CNCCCC12CCC(c3ccccc31)c1ccccc12 [Maprotiline] (10.8 µM),3.39,6.41
c1cnc2cc3c(cc2n1)C1CNCC3C1 [Varenicline] (0.24 µM),2.52,2.29
N=c1nc(N2CCCCC2)cc(N)n1O [Minoxidil] (6 µM),6.53,2.8
COc1cccc2c1C(=O)c1c(O)c3c(c(O)c1C2=O)C[C@@](O)(C(=O)CO)C[C@@H]3O[C@H]1C[C@H](N)[C@H](O)[C@H](C)O1 [Doxorubicin] (0.18 µM),11.1 (active),16.7 (active)
COCCCC/C(=N\OCCN)c1ccc(C(F)(F)F)cc1 [Fluvoxamine] (3.9 µM),2.43,2.47
CCC(=O)NCC[C@@H]1CCc2ccc3c(c21)CCO3 [Ramelteon] (0.13 µM),2.83,2.59
C[C@]12C=CC(=O)C=C1CC[C@@H]1[C@@H]2[C@@H](O)C[C@@]2(C)[C@H]1CC[C@]2(O)C(=O)CO [Prednisolone] (13.9 µM),4.8,3.8
NCCc1ccc(O)c(O)c1 [Dopamine] (2.5 µM),4.23,4.04
CC(=O)c1ccc(S(=O)(=O)NC(=O)NC2CCCCC2)cc1 [Acetohexamide] (10 µM),3.84,4.7

SMILES,perturbation Mahalanobis distance [1],perturbation Mahalanobis distance [2]
Cc1nnc(C(C)C)n1C1C[C@H]2CC[C@@H](C1)N2CC[C@H](NC(=O)C1CCC(F)(F)CC1)c1ccccc1 (stereo partly drawn) [Maraviroc] (11.35 µM),2.84,2.67
CNC1(C)C2CCC(C2)C1(C)C (stereo not drawn) [Mecamylamine] (3.6 µM),2.25,3.11
CN(CCOc1ccc(CC2SC(=O)NC2=O)cc1)c1ccccn1 (stereo not drawn) [Rosiglitazone] (4.2 µM),2.03,3.13
NC(=O)OCC(COC(N)=O)c1ccccc1 [Felbamate] (205.7 µM),2.24,2.91
CCCCN(CCCC)CCC(O)c1cc2c(Cl)cc(Cl)cc2c2cc(C(F)(F)F)ccc12 (stereo not drawn) [Halofantrine] (63.9 µM),7.37 (active),2.57
CC(=O)O[C@]1(C(C)=O)CC[C@H]2[C@@H]3CCC4=CC(=O)CCC4=C3[C@@H](c3ccc(N(C)C)cc3)C[C@@]21C [Ulipristal Acetate] (3.9 µM),9.29 (active),10.4 (active)
NC(=O)[C@@H]1CSSCCC(=O)N[C@@H](CCCCN=C(N)N)C(=O)NCC(=O)N[C@@H](CC(=O)O)C(=O)N[C@@H](Cc2c[nH]c3ccccc23)C(=O)N2CCC[C@H]2C(=O)N1 [Eptifibatide] (5.3 µM),2.23,2.48
C#C[C@]1(O)CC[C@H]2[C@@H]3CCC4=CC(=O)CC[C@@H]4[C@H]3CC[C@@]21CC [Levonorgestrel] (0.24 µM),3.22,2.71
Nc1ncn([C@@H]2O[C@H](CO)[C@@H](O)[C@H]2O)c(=O)n1 [Azacitidine] (15.4 µM),14.8 (active),17.2 (active)
CN1CCC(=C2c3ccccc3CCc3cccnc32)CC1 [Azatadine] (0.43 µM),2.42,2.53
CCN(CC)CCCC(C)Nc1ccnc2cc(Cl)ccc12 (stereo not drawn) [Chloroquine] (4.7 µM),2.4,2.82
C[C@@H](NCCCc1cccc(C(F)(F)F)c1)c1cccc2ccccc12 [Cinacalcet] (0.4 µM),2.7,2.58
CN(C)C(=O)C(CCN1CCC(O)(c2ccc(Cl)cc2)CC1)(c1ccccc1)c1ccccc1 [Loperamide] (32 µM),3.13,2.31
Cc1[nH]c(=O)c(C#N)cc1-c1ccncc1 [Milrinone] (5.9 µM),2.49,3.46
O=C1[C@H](CC[C@H](O)c2ccc(F)cc2)[C@@H](c2ccc(O)cc2)N1c1ccc(F)cc1 [Ezetimibe] (0.87 µM),3.59,2.59
Cc1nc(-c2ccc(OCC(C)C)c(C#N)c2)sc1C(=O)O [Febuxostat] (178 µM),2.73,3.22
Nc1nc(Cl)nc2c1ncn2[C@@H]1O[C@H](CO)[C@@H](O)[C@@H]1F [Clofarabine] (7.5 µM),10.2 (active),16.5 (active)
CCc1c2c(nc3ccc(O)cc13)-c1cc3c(c(=O)n1C2)COC(=O)[C@]3(O)CC [7-Ethyl-10-Hydroxy-Camptothecin] (16.78 µM),2.85,2.55
